Assay results reported in PubChem BioAssay (NCI).
This is part of a sample that, as a whole, favours compounds with a hit. Of some 83,000 tested, about 20% had one in any assay.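 How to read the values: 0–100, growth inhibition (40 = 60% inhibited); 0, no net growth; -100 to 0, cell death (-40 = 40% of starting cells died; -100 = all dead).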 Activity calls are given as the source filed them. The calls were made as follows: active = growth percent below 10; inactive = the rest.

Tests used:
Assay in all cases: NCI-60 one-dose screen, 48 h (100 = growth as untreated, 0 = no growth, -100 = all killed)
[1] = tested on: NCI-H226 lung; details: 10 µM
[2] = tested on: HOP-92 NSCLC; details: 10 µM
[3] = tested on: K-562 leukemia; details: 10 µM
[4] = tested on: MDA-MB-231 breast; details: 10 µM
[5] = tested on: RXF 393 renal; details: 10 µM
[6] = tested on: SNB-19 CNS; details: 10 µM
[7] = tested on: LOX IMVI melanoma; details: 10 µM
[8] = tested on: UO-31 renal; details: 10 µM
[9] = tested on: CCRF-CEM leukemia; details: 10 µM
[10] = tested on: MOLT-4 leukemia; details: 10 µM
[11] = tested on: SR leukemia; details: 10 µM
[12] = tested on: IGROV1 ovarian; details: 10 µM
[13] = tested on: HS 578T breast; details: 10 µM
[14] = tested on: SW-620 colon; details: 10 µM
[15] = tested on: NCI-H23 lung; details: 10 µM
[16] = tested on: COLO 205 colon; details: 10 µM
[17] = tested on: EKVX NSCLC; details: 10 µM
[18] = tested on: MDA-MB-468 breast; details: 10 µM unless noted
[19] = tested on: U251 CNS; details: 10 µM
[20] = tested on: SK-MEL-28 melanoma; details: 10 µM

Measured: growth

CC(C)N=C([Se])NC(=O)c1ccccc1
active: [1] -33.5% | [2] -34.3% | [4] -48.6% | [5] -83.7% | [7] -37.3% | [8] -99% | [9] 5.47% | [10] 2.86% | [11] -9.62% | [12] -54.5% | [13] -2.5% | [14] -20.9%
inactive: [3] 15.9% | [6] 11.4%

C[C@H]1[C@H](OC(=O)CCC(=O)Nc2cnccn2)O[C@@H]2OC3(C)CC[C@H]4[C@H](C)CC[C@@H]1[C@@]24OO3
active: [7] -72.9% | [11] 4.95%
inactive: [15] 25.9% | [2] 51.8% | [16] 11.9% | [3] 14.9% | [4] 83.7% | [5] 49% | [17] 38.4% | [8] 11% | [9] 35.4% | [10] 27.6% | [12] 25.7% | [13] 29.2% | [14] 21.8% | [18] 50.7%

C[C@H]1[C@H](OC(=O)CCC(=O)N(CCCc2cn(-c3ccc(C#N)cc3)nn2)CCNc2ccnc3cc(Cl)ccc23)O[C@@H]2OC3(C)CC[C@H]4[C@H](C)CC[C@@H]1[C@@]24OO3
inactive: [15] 47.3% | [16] 14.5% | [4] 62.9% | [5] 40.1% | [6] 69.8% | [19] 51.9% | [7] 13.3% | [20] 59.5% | [17] 53% | [8] 15% | [9] 15% | [12] 44.5% | [13] 43% | [14] 18.2% | [18] 46%
active: [2] 7.07% | [3] 6.77% | [10] 4.41% | [11] -14.5%

CC12OOC(C)(OO1)C2CCC(=O)OCCNc1ccnc2cc(Cl)ccc12 (stereo not drawn)
active: [15] 4.36% | [2] -27.2% | [3] 3.42% | [5] -15.7% | [7] -92.1% | [8] -97.2% | [9] 9.26% | [11] -27% | [14] 7.3% | [18] -51.6%
inactive: [4] 91.5% | [19] 105% | [20] 93% | [10] 26.1% | [12] 39.7% | [13] 95.2%

C[C@H]1[C@@H](Oc2ccc(-c3cn(-c4ccnc5cc(Cl)ccc45)nn3)cc2)O[C@@H]2OC3(C)CC[C@H]4[C@H](C)CC[C@@H]1[C@@]24OO3
active: [16] -50%
inactive: [15] 28.4% | [1] 48.2% | [2] 29.4% | [3] 22.2% | [4] 49.4% | [5] 52.3% | [19] 39.1% | [7] 10.9% | [17] 29.7% | [8] 10.7% | [9] 38.8% | [10] 17.5% | [11] 12.2% | [13] 32.5% | [14] 27% | [18] 36.9%

O=C(/C=C/c1ccc(Cl)cc1Cl)c1nc2ccccc2n1Cc1ccc(Br)cc1
inactive: [15] 72.3% | [1] 55.7% | [2] 65.8% | [16] 100% | [3] 53.5% | [5] 58.2% | [6] 74.8% | [19] 45% | [17] 61.6% | [8] 50.9% | [10] 15.4% | [11] 14.4% | [18] 48.9%
active: [9] 5.89%

CC[C@]12C=CCN3CC[C@@]4(c5ccc(OC)cc5N(C)[C@H]4[C@@](O)(C(=O)OC)[C@@H]1OC(=O)CCCC[P+](C1CCCCC1)(C1CCCCC1)C1CCCCC1)[C@@H]32
active: [2] -44.5% | [3] 7.48% | [4] -92.8% | [5] -73.8% | [6] -71.1% | [19] -87.9% | [7] -96.1% | [20] -86.5% | [9] -60.2% | [10] -5.16% | [13] -35% | [14] 2.08% | [18] -79%
inactive: [8] 78.9% | [11] 19.5%

Cc1c2oc3c(C)ccc(C(=O)N[C@@H]4C(=O)N[C@H](C(C)C)C(=O)N5CCC[C@H]5C(=O)N(C)CC(=O)N(C)[C@@H](C(C)C)C(=O)OC4C)c3nc-2c(C(=O)N[C@@H]2C(=O)N[C@H](C(C)C)C(=O)N3CC(=O)C[C@H]3C(=O)N(C)CC(=O)N(C)[C@@H](C(C)C)C(=O)OC2C)c(N)c1=O (stereo partly drawn)
active: [2] -17.7% | [16] -71% | [4] 1.92% | [5] -78.8% | [7] -0.489% | [20] -27.8% | [8] 3.68% | [9] 2.91% | [13] 5.64% | [14] 6.93% | [18] -37.7%
inactive: [12] 17%

C[C@H]1[C@@H](CC(=O)N[C@@H](Cc2coc3ccccc23)B(O)O)O[C@@H]2OC3(C)CC[C@H]4[C@H](C)CC[C@@H]1[C@@]24OO3
inactive: [8] 18.3% | [11] 17.4%
active: [2] -68.6% | [16] -49.2% | [3] 4.86% | [4] -92% | [5] -88.4% | [7] -92.3% | [17] 7.62% | [9] -10.3% | [10] 8.41% | [12] -16.1% | [13] -4.2% | [14] 2.66% | [18] -60.6%
